The values that follow come from paper PMC12135187, “A role for pH dynamics regulating transcription factor DNA-binding selectivity”.

The full ranking holds about 1,100 sequences; the median of “relative enrichment” is about 0.38, and the highest 2% start at about 0.66. The sample as a whole holds a higher share of the highest values than the screen did.

The assay deals with T1, FOXC2 DBD WT (UniProt Q99958 72-172).
T1 sequence: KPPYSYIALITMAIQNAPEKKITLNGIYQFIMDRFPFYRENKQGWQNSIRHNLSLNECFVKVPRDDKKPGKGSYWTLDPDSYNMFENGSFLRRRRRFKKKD
Description: SELEX-seq (GST pull-down, four rounds, 16-nt random library); pH 7.0; 20 mM HEPES, 140 mM KCl, 0.05 mM TCEP-HCl, pH 7.0, room temperature, 30 min; 2.5 uM GST-FOXC2 DBD, 0.25 uM DNA library; high values mean tight binding. Conditions: protein: recombinant; tags: N-terminal GST (pGEX-6P-2); dsDNA, one strand shown. In a few lines:
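GST-tagged FOXC2 DNA-binding domain (E. coli-expressed, glutathione-purified) was incubated with a DNA library carrying a 16 bp randomized region, at 0.25 μM DNA and 2.5 μM protein, for 30 min at RT in 20 mM HEPES, 140 mM KCl, 0.05 mM TCEP–HCl, pH 7. Complexes were captured on glutathione Sepharose beads, washed, heat-eluted and PCR-amplified over four rounds. Initial and selected libraries were Illumina MiniSeq sequenced. Relative enrichment came from the Bioconductor SELEX R package.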
For the sequence CCCATT, the binding signal amounted to 0.378 relative enrichment. The value for ACTTCT was 0.502 relative enrichment; that for AACCAC was 0.351 relative enrichment.

In the case of GAAATA, the binding signal amounted to 0.451 relative enrichment. Take TGGTAA: the binding signal is 0.428 relative enrichment. The value for AACTTC was 0.432 relative enrichment; that for ACACGT was 0.335 relative enrichment.

In the case of AAACCG, the binding signal was determined as 0.336 relative enrichment. As for ATAGCA, the binding signal was determined as 0.284 relative enrichment. In the case of ATATGC, the binding signal stood at 0.286 relative enrichment. Under GATCTA stands 0.537 relative enrichment. Under TACGAA stands 0.468 relative enrichment. In the case of AGTCTA, the binding signal came out at 0.54 relative enrichment.

Take AAACGA: the binding signal came out at 0.433 relative enrichment.

As for CATCGC, the binding signal is 0.711 relative enrichment. The value for ACATGT was 0.276 relative enrichment; that for AACGAA was 0.281 relative enrichment. Turning to CTCTTA, the binding signal turned out to be 0.325 relative enrichment. Under CCGTTG stands 0.343 relative enrichment; under CAATTC, 0.306 relative enrichment; under AAAGTG, 0.343 relative enrichment. Under TTTCCC stands 0.38 relative enrichment; under ACCTTA, 0.322 relative enrichment; under AAAACA, 0.264 relative enrichment. In the case of AATCGT, the binding signal came out at 0.337 relative enrichment. Under TCATCT stands 0.546 relative enrichment; under CCTCAT, 0.455 relative enrichment. Under TTACAA stands 0.36 relative enrichment; under TCTTCT, 0.66 relative enrichment; under ATCTTC, 0.665 relative enrichment.

On to AAGCTA, for which the binding signal amounted to 0.297 relative enrichment. The value for CTACAA was 0.352 relative enrichment. With ATAGTC, the binding signal stood at 0.461 relative enrichment. For the sequence ACAGAG, the binding signal was found to be 0.418 relative enrichment. Under ACCACT stands 0.588 relative enrichment; under CACTTC, 0.726 relative enrichment; under AGTTTA, 0.403 relative enrichment. The value for GATAAA was 0.326 relative enrichment.

On to ATCTTA, for which the binding signal was 0.332 relative enrichment. In the case of AGATTA, the binding signal amounted to 0.329 relative enrichment.

As for CACCTC, the binding signal came to 0.731 relative enrichment.

For CAACCA, the binding signal is 0.261 relative enrichment. Under AGTACT stands 0.668 relative enrichment; under CATGCA, 0.513 relative enrichment. Under CATCCC stands 0.704 relative enrichment. The value for TATAAA was 0.283 relative enrichment; that for AAAGAT was 0.356 relative enrichment. Take TATGAA: the binding signal is 0.387 relative enrichment.

Regarding AACTCA, the binding signal amounted to 0.249 relative enrichment.

As to ACCCTT, the binding signal was determined as 0.488 relative enrichment. The value for AGCGTA was 0.542 relative enrichment. Consider TTCTTC, for which the binding signal came out at 0.673 relative enrichment. The value for CTCTTC was 0.799 relative enrichment; that for GCCAAT was 0.341 relative enrichment. As to TCATTC, the binding signal came to 0.646 relative enrichment. Under GACACA stands 0.296 relative enrichment; under CATCCA, 0.528 relative enrichment; under ACTCTC, 0.499 relative enrichment. Under TGCAAA stands 0.311 relative enrichment; under CATACG, 0.448 relative enrichment; under TAATGA, 0.31 relative enrichment. Under TAAGCA stands 0.814 relative enrichment. As for ACTCGT, the binding signal turned out to be 0.431 relative enrichment.

With GTAAAC, the binding signal is 0.561 relative enrichment.

Consider ATCCAT, for which the binding signal was determined as 0.477 relative enrichment. As for GCCATA, the binding signal is 0.387 relative enrichment. As for ATTTGG, the binding signal worked out at 0.408 relative enrichment.

Take AATTCC: the binding signal was 0.366 relative enrichment.

As for CATAAG, the binding signal worked out at 0.406 relative enrichment.

On to TACCCT, for which the binding signal came out at 0.504 relative enrichment.

For the sequence CAATGG, the binding signal was 0.433 relative enrichment. Under ATAAGG stands 0.316 relative enrichment; under AGGATA, 0.311 relative enrichment.

Regarding AATAAG, the binding signal stood at 0.686 relative enrichment. The value for AATACT was 0.328 relative enrichment; that for CCTCTA was 0.483 relative enrichment; that for ATTTAC was 0.56 relative enrichment. The value for CCTTCT was 0.774 relative enrichment; that for GTCTTA was 0.348 relative enrichment; that for ATCAAT was 0.463 relative enrichment. The value for CAAATA was 0.707 relative enrichment; that for CTGCAT was 0.524 relative enrichment.

For the sequence CTTCGT, the binding signal stood at 0.674 relative enrichment.

In the case of AATGAT, the binding signal stood at 0.314 relative enrichment. The value for CAATGC was 0.376 relative enrichment; that for ACTTCC was 0.677 relative enrichment. Under CTTACA stands 0.35 relative enrichment; under ACATCG, 0.521 relative enrichment.

Consider CACCTG, for which the binding signal was 0.535 relative enrichment.

For the sequence GAAACA, the binding signal came out at 0.347 relative enrichment. The value for AATTCA was 0.336 relative enrichment; that for ATTGCC was 0.483 relative enrichment; that for ATTAGG was 0.356 relative enrichment. The value for ACATTA was 0.277 relative enrichment. On to GAAAAA, for which the binding signal came out at 0.304 relative enrichment. Under CTTAAG stands 0.341 relative enrichment; under GCTACA, 0.348 relative enrichment; under ATGTTC, 0.304 relative enrichment. For CACGTA, the binding signal is 0.469 relative enrichment. The value for TACGTA was 0.539 relative enrichment.

As for ATGTTA, the binding signal is 0.428 relative enrichment. The value for ACTAAT was 0.328 relative enrichment. Under AATAAA stands 0.839 relative enrichment; under TAAATA, 0.726 relative enrichment. The value for TCTCTA was 0.45 relative enrichment; that for CAGACT was 0.612 relative enrichment; that for TAAACA was 0.701 relative enrichment. As to TGTCAA, the binding signal stood at 0.457 relative enrichment. The value for AATTAG was 0.241 relative enrichment; that for CATAAC was 0.226 relative enrichment; that for AACGTC was 0.372 relative enrichment. For the sequence TCCTAT, the binding signal was found to be 0.313 relative enrichment.

As for ACAAGA, the binding signal was found to be 0.322 relative enrichment. Under CATCCT stands 0.605 relative enrichment; under TGACAA, 0.337 relative enrichment. Under AAATTC stands 0.343 relative enrichment; under TACTTC, 0.678 relative enrichment; under AGTACA, 0.385 relative enrichment. The value for AAATGG was 0.353 relative enrichment; that for TCTGTG was 0.32 relative enrichment; that for CCATTA was 0.286 relative enrichment.

Turning to TCACAA, the binding signal is 0.332 relative enrichment. Under AACGTT stands 0.324 relative enrichment; under ACTTGC, 0.489 relative enrichment. As to TTCTCT, the binding signal is 0.453 relative enrichment. The value for AAAGCA was 0.341 relative enrichment; that for ACACGA was 0.377 relative enrichment; that for CCACTG was 0.649 relative enrichment. The value for CCCTGT was 0.366 relative enrichment; that for ACGATA was 0.322 relative enrichment. Under GTGTCA stands 0.372 relative enrichment; under ATAAAA, 0.231 relative enrichment. Regarding ATAAGC, the binding signal turned out to be 0.803 relative enrichment.

Consider AGCCTA, for which the binding signal was 0.371 relative enrichment. As to ACCCAT, the binding signal amounted to 0.43 relative enrichment.

Regarding TACGTC, the binding signal worked out at 0.674 relative enrichment.

TCAATC: the binding signal was 0.416 relative enrichment.

Consider AGGTTG, for which the binding signal stood at 0.313 relative enrichment.

Regarding ATTAAA, the binding signal was found to be 0.406 relative enrichment.

For the sequence AAATAA, the binding signal came out at 0.891 relative enrichment. As for AAATCC, the binding signal amounted to 0.354 relative enrichment.

In the case of AAGCTC, the binding signal amounted to 0.44 relative enrichment. The value for CCCTTG was 0.444 relative enrichment; that for TAATAA was 0.399 relative enrichment; that for CAAATC was 0.3 relative enrichment.

With ATACGC, the binding signal turned out to be 0.457 relative enrichment. The value for TCTAAC was 0.304 relative enrichment. As for AAATAT, the binding signal was found to be 0.435 relative enrichment. The value for CTATCA was 0.419 relative enrichment. Under ATACTC stands 0.432 relative enrichment; under TCTTTC, 0.55 relative enrichment. As to CATCGT, the binding signal is 0.553 relative enrichment. As for TACCTC, the binding signal is 0.625 relative enrichment. In the case of ACGAAA, the binding signal came to 0.388 relative enrichment. Under AACTAT stands 0.324 relative enrichment; under ACCATG, 0.559 relative enrichment. Under GATCTT stands 0.497 relative enrichment; under GCTCAA, 0.305 relative enrichment; under TTCTAC, 0.528 relative enrichment.

Consider GAGTAA, for which the binding signal was determined as 0.439 relative enrichment. The value for TAGTCA was 0.442 relative enrichment.

In the case of CTTTGA, the binding signal turned out to be 0.338 relative enrichment. The value for CTTCAT was 0.554 relative enrichment.

For CATCTC, the binding signal is 0.642 relative enrichment.

As for CTACAC, the binding signal was 0.417 relative enrichment.

On to AATAAT, for which the binding signal worked out at 0.309 relative enrichment. Under TTCCTA stands 0.364 relative enrichment; under CAAATG, 0.327 relative enrichment. Regarding ACGACT, the binding signal turned out to be 0.561 relative enrichment. Under CTCTTT stands 0.469 relative enrichment; under CTTAAC, 0.232 relative enrichment. With AACAGG, the binding signal stood at 0.325 relative enrichment. For the sequence CTCTTG, the binding signal was found to be 0.394 relative enrichment. The value for CAATAA was 0.513 relative enrichment. Under AGTCAT stands 0.491 relative enrichment; under CACTGC, 0.574 relative enrichment; under AACTAC, 0.312 relative enrichment. Consider GTTCGT, for which the binding signal was found to be 0.328 relative enrichment. The value for TATACA was 0.505 relative enrichment. Under ACTTGA stands 0.341 relative enrichment; under ACACGG, 0.442 relative enrichment; under ATATTA, 0.266 relative enrichment. The value for GCAACA was 0.23 relative enrichment; that for ATGCTA was 0.343 relative enrichment.

On to CACTTA, for which the binding signal came to 0.321 relative enrichment. The value for ATAAAC was 1 relative enrichment; that for ATAAGA was 0.307 relative enrichment. Under AGAATG stands 0.543 relative enrichment; under TACTCC, 0.566 relative enrichment; under TCAACT, 0.324 relative enrichment. Consider AAAGTT, for which the binding signal worked out at 0.3 relative enrichment.

Regarding CTTATC, the binding signal worked out at 0.378 relative enrichment. The value for AAACCC was 0.354 relative enrichment. The value for ATCTCT was 0.485 relative enrichment; that for TAGACA was 0.44 relative enrichment. For the sequence AAGCAG, the binding signal was 0.486 relative enrichment. Regarding CAAGCA, the binding signal was found to be 0.489 relative enrichment. The value for ATCTAG was 0.559 relative enrichment. With AATCGC, the binding signal was determined as 0.406 relative enrichment. Under AAAATA stands 0.439 relative enrichment; under CATAAA, 0.596 relative enrichment.

In the case of CAAACA, the binding signal is 0.57 relative enrichment. In the case of CTCATT, the binding signal turned out to be 0.311 relative enrichment. Under ATCTTG stands 0.318 relative enrichment; under ACTTCA, 0.453 relative enrichment. Under CAGTAA stands 0.415 relative enrichment. Under TCCAAA stands 0.348 relative enrichment.

Take ACTACA: the binding signal was determined as 0.297 relative enrichment. With CGTCAT, the binding signal turned out to be 0.583 relative enrichment.

On to TACACC, for which the binding signal came to 0.418 relative enrichment.

Regarding CCTGTG, the binding signal amounted to 0.491 relative enrichment. TACCCA: the binding signal stood at 0.526 relative enrichment. Under ACAATA stands 0.351 relative enrichment; under TTCACT, 0.426 relative enrichment. As for AACAAT, the binding signal is 0.374 relative enrichment. Under GGTTTA stands 0.395 relative enrichment; under GACTTA, 0.52 relative enrichment. The value for TGAACA was 0.291 relative enrichment; that for CTGTTA was 0.238 relative enrichment.

Consider ATAGAA, for which the binding signal is 0.4 relative enrichment. Under ACTGCT stands 0.412 relative enrichment; under CAACGC, 0.322 relative enrichment.
